Assay results reported in PubChem BioAssay (Tox21).
Inconclusive results are not listed. The source made the active and inactive calls. The call rests on the fitted dose curve; in most records, active means well fitted curve in the direction sought with a large enough effect in the repeat runs; inconclusive means weak or mixed curves; inactive means no such curve, though single readings can be large; an effect the other way counts as inactive or inconclusive.

Legend:
[1] = qHTS RealTime-Glo MT Cell Viability Assay in HepG2 cells - 40 hour (AID 1224870); further: nearly all actives have a fitted effect of over 50% in size
How it was run: (§1)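 Real-time viability: cells seeded at 600 per well together with NanoLuc and cell-permeant prosubstrate, compounds added after 5 h incubation. Luminescence tracked at 0, 8, 16, 24, 32 and 40 h of exposure.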

[2] = A CellTox Green Cytotoxicity Assay to monitor cytotoxicity in HEK293 cells - 40 hour (AID 1224871); further: nearly all actives have a fitted effect of over 45% in size; further: potency means the concentration at half of the fitted maximal effect
How it was run: (§2)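 Real-time, in one plate: 600 HEK293 cells/well with dead-cell DNA dye, pinned compound after 5 h, 37 C incubation over 40 h; viable cells give no appreciable fluorescence.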

[3] = qHTS RealTime-Glo MT Cell Viability Assay in HEK293 cells - 16 hour (AID 1224872); further: nearly all actives have a fitted effect of over 50% in size; further: potency means the concentration at half of the fitted maximal effect
How it was run: (§3)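 Homogeneous bioluminescent viability format in HEK293 cells (600 cells/well). Following 5 h at 37 C/5% CO2, 23 nL compound was pintooled; the signal was measured repeatedly during 40 h incubation.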

[4] = qHTS RealTime-Glo MT Cell Viability Assay in HepG2 cells - 8 hour (AID 1224873); further: nearly all actives have a fitted effect of over 55% in size
How it was run: as §1

[5] = qHTS RealTime-Glo MT Cell Viability Assay in HEK293 cells - 40 hour (AID 1224874); conditions: RealTime-Glo luminescence; max response: active compounds read low; further: nearly all actives have a fitted effect of over 50% in size; further: potency means the concentration at half of the fitted maximal effect
How it was run: (§4)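 Kinetic, non-lysing viability readout. Seed HEK293 (600/well) with reagent, incubate 5 h at 37 C/5% CO2, pin 23 nL compound in DMSO, incubate at 37 C, read luminescence at 0, 8, 16, 24, 32, 40 h.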

[6] = A CellTox Green Cytotoxicity Assay to monitor cytotoxicity in HEK293 cells - 24 hour (AID 1224875); further: series mostly up to about 77 µM; nearly all actives have a fitted effect of over 45% in size
How it was run: as §2

[7] = qHTS RealTime-Glo MT Cell Viability Assay in HepG2 cells - 32 hour (AID 1224877); further: nearly all actives have a fitted effect of over 55% in size; further: potency means the concentration at half of the fitted maximal effect
How it was run: (§5)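 Cell number in HepG2 cultures estimated from NanoLuc luminescence generated by metabolic reduction of a prosubstrate by living cells. The homogeneous, nonlytic format allowed repeated reads at 0, 8, 16, 24, 32 and 40 h of compound exposure.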

[8] = qHTS RealTime-Glo MT Cell Viability Assay in HEK293 cells - 0 hour (AID 1224880); further: top concentration of the series differs between compounds; nearly all actives have a fitted effect of over 45% in size
How it was run: as §4

[9] = A CellTox Green Cytotoxicity Assay to monitor cytotoxicity in HEK293 cells - 32 hour (AID 1224881); further: nearly all actives have a fitted effect of over 40% in size; further: potency means the concentration at half of the fitted maximal effect
How it was run: as §2

[10] = qHTS RealTime-Glo MT Cell Viability Assay in HepG2 cells - 16 hour (AID 1224885); further: nearly all actives have a fitted effect of over 50% in size
How it was run: as §5

[11] = qHTS RealTime-Glo MT Cell Viability Assay in HEK293 cells - 24 hour (AID 1224886); further: nearly all actives have a fitted effect of over 50% in size; further: potency means the concentration at half of the fitted maximal effect
How it was run: as §3

[12] = qHTS RealTime-Glo MT Cell Viability Assay in HEK293 cells - 8 hour (AID 1224887); further: nearly all actives have a fitted effect of over 50% in size; further: potency means the concentration at half of the fitted maximal effect
How it was run: as §4

[13] = A CellTox Green Cytotoxicity Assay to monitor cytotoxicity in HEK293 cells - 16 hour (AID 1224888); further: nearly all actives have a fitted effect of over 35% in size
How it was run: as §2

[14] = qHTS RealTime-Glo MT Cell Viability Assay in HepG2 cells - 0 hour (AID 1224889); further: nearly all actives have a fitted effect of over 50% in size; further: potency means the concentration at half of the fitted maximal effect
How it was run: as §5

[15] = A CellTox Green Cytotoxicity Assay to monitor cytotoxicity in HepG2 cells - 24 hour (AID 1224878); further: nearly all actives have a fitted effect of over 45% in size; further: potency means the concentration at half of the fitted maximal effect
How it was run: (§6)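 Cytotoxicity was tracked as dead-cell DNA fluorescence in HepG2 cells treated with test compounds at 37 C; each time-point value comes from one kinetic series spanning 0, 8, 16, 24, 32 and 40 h.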

[16] = A CellTox Green Cytotoxicity Assay to monitor cytotoxicity in HepG2 cells - 40 hour (AID 1224879); further: nearly all actives have a fitted effect of over 40% in size; further: potency means the concentration at half of the fitted maximal effect
How it was run: as §6

[17] = A CellTox Green Cytotoxicity Assay to monitor cytotoxicity in HepG2 cells - 32 hour (AID 1224883); further: nearly all actives have a fitted effect of over 50% in size; further: potency means the concentration at half of the fitted maximal effect
How it was run: as §6

[18] = A CellTox Green Cytotoxicity Assay to monitor cytotoxicity in HEK293 cells - 8 hour (AID 1224884); further: nearly all actives have a fitted effect of over 35% in size; further: potency means the concentration at half of the fitted maximal effect
How it was run: as §2

[19] = A CellTox Green Cytotoxicity Assay to monitor cytotoxicity in HepG2 cells - 16 hour (AID 1224876); further: nearly all actives have a fitted effect of over 45% in size
How it was run: as §6

[20] = A CellTox Green Cytotoxicity Assay to monitor cytotoxicity in HepG2 cells - 0 hour (AID 1224882); further: nearly all actives have a fitted effect of over 35% in size
How it was run: as §6
On the % scale 0 is the no-effect control and ±100 the full control effect.

NC(=O)Nc1ccc(Cl)cc1
inactive: Potency [1] | Potency [2] | Potency [3] | Potency [4] | max response [5] -8.17% | Potency [6] | Potency [7] | Potency [8] | Potency [9] | Potency [10] | Potency [11] | Potency [12] | Potency [13] | Potency [14]

Cc1cc(S(=O)(=O)O)ccc1N=Nc1c(O)ccc2ccccc12
inactive: Potency [1] | Potency [2] | Potency [3] | max response [5] -12.7% | Potency [6] | Potency [7] | Potency [15] | Potency [16] | Potency [8] | Potency [9] | Potency [17] | Potency [18] | Potency [11] | Potency [12]

CCCOc1ccc(S(=O)(=O)N2CCN(CC)CC2)cc1-c1nc2c(CC)n(Cc3ccccn3)nc2c(=O)[nH]1
inactive: Potency [1] | Potency [2] | Potency [3] | Potency [4] | Potency [6] | Potency [19] | Potency [7] | Potency [15] | Potency [16] | Potency [8] | Potency [9] | Potency [20] | Potency [17] | Potency [18] | Potency [10] | Potency [11] | Potency [12] | Potency [13] | Potency [14]

CCOc1cc(N)c(Cl)cc1C(=O)NCC1CN(Cc2ccc(F)cc2)CCO1 (stereo not drawn)
active: Potency [3] 16.9 µM | Potency [5] 16.9 µM | Potency [12] 19 µM
inactive: Potency [1] | Potency [2] | Potency [6] | Potency [19] | Potency [7] | Potency [15] | Potency [16] | Potency [8] | Potency [9] | Potency [20] | Potency [17] | Potency [13]

NC(=O)Cn1c(=O)cc(CCN2CCN(c3nccc4sccc34)CC2)c2ccc(F)cc21
inactive: Potency [1] | Potency [2] | Potency [6] | Potency [19] | Potency [15] | Potency [9] | Potency [20] | Potency [17] | Potency [18]
active: Potency [3] 49 µM | Potency [5] 43.6 µM | Potency [14] 13.8 µM

CC(=O)OCC(=O)[C@@]12OC(C)(C)O[C@@H]1C[C@H]1[C@@H]3C[C@H](F)C4=CC(=O)C=C[C@]4(C)[C@@]3(F)[C@@H](O)C[C@@]12C
active: Potency [2] 26.8 µM | Potency [9] 26.8 µM
inactive: Potency [1] | Potency [3] | Potency [4] | Potency [19] | Potency [7] | Potency [15] | Potency [16] | Potency [20] | Potency [17] | Potency [18] | Potency [10] | Potency [11] | Potency [12] | Potency [13]

Cc1ccc(/C=N/n2c(-c3ccccc3)csc2=S)cc1
inactive: Potency [1] | Potency [2] | Potency [3] | Potency [4] | max response [5] -0.419% | Potency [19] | Potency [7] | Potency [15] | Potency [16] | Potency [8] | Potency [9] | Potency [20] | Potency [17] | Potency [18] | Potency [10] | Potency [11] | Potency [12] | Potency [14]

Cc1cnc(C)c(C)n1
active: Potency [18] 51.3 µM
inactive: Potency [1] | Potency [2] | Potency [3] | Potency [4] | max response [5] -11.2% | Potency [19] | Potency [7] | Potency [15] | Potency [16] | Potency [8] | Potency [9] | Potency [20] | Potency [17] | Potency [10] | Potency [11] | Potency [12] | Potency [14]

CC1=C(/C=C/C(C)=C\C=C\C(C)=C\C(=O)O)C(C)(C)CCC1
inactive: Potency [1] | Potency [3] | Potency [4] | max response [5] -21.3% | Potency [19] | Potency [15] | Potency [8] | Potency [20] | Potency [18] | Potency [11] | Potency [12] | Potency [13] | Potency [14]
active: Potency [2] 49 µM

CC(C)(C)C(=O)C(Oc1ccc(Cl)cc1)n1ccnc1 (stereo not drawn)
inactive: Potency [1] | Potency [2] | Potency [3] | Potency [4] | Potency [6] | Potency [19] | Potency [7] | Potency [15] | Potency [16] | Potency [8] | Potency [9] | Potency [20] | Potency [17] | Potency [18] | Potency [10] | Potency [11] | Potency [12] | Potency [13] | Potency [14]

Cc1oc(C)c(C(=O)Nc2ccccc2)c1C
inactive: Potency [2] | Potency [4] | Potency [6] | Potency [19] | Potency [7] | Potency [15] | Potency [8] | Potency [9] | Potency [20] | Potency [17] | Potency [18] | Potency [10] | Potency [13] | Potency [14]
active: Potency [3] 34.7 µM | Potency [5] 24.5 µM | Potency [11] 34.7 µM

CN(C)CCOC1=Cc2ccccc2Sc2ccc(Cl)cc21
inactive: Potency [3] | Potency [4] | max response [5] -22.7% | Potency [6] | Potency [20] | Potency [18] | Potency [12] | Potency [13]
active: Potency [7] 21.3 µM | Potency [15] 23.9 µM | Potency [16] 23.9 µM | Potency [17] 23.9 µM

CCc1nn(CCCN2CCN(c3cccc(Cl)c3)CC2)c(=O)n1CCOc1ccccc1
inactive: Potency [6] | Potency [19] | Potency [15] | Potency [8] | Potency [9] | Potency [20] | Potency [17] | Potency [18] | Potency [13]
active: Potency [3] 8.49 µM | Potency [5] 8.49 µM | Potency [12] 10.7 µM

CCCCCCOC(=O)CCCCCCCC(=O)OCCCCCC
inactive: Potency [2] | Potency [3] | Potency [4] | max response [5] 1.87% | Potency [6] | Potency [19] | Potency [7] | Potency [15] | Potency [8] | Potency [9] | Potency [20] | Potency [17] | Potency [18] | Potency [10] | Potency [11] | Potency [13] | Potency [14]

O=C(N/N=C/c1ccc([N+](=O)[O-])o1)c1ccc(O)cc1
inactive: Potency [19] | Potency [15] | Potency [20] | Potency [18] | Potency [13] | Potency [14]
